High-throughput results from PubChem BioAssay.
VP16 counter: Gal4-VP16 reporter inhibition counter-screen | Potency, µM (top dose mostly 53.6 µM), actives largely listed as inhibitors | hit rate 3.5% among 310,000 | Drosophila S2 Gal4-VP16 UAS-luciferase, luminescence, 20 h;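 note: Gal4-VP16 expression switched on by copper sulfate through the metallothionein promoter; nearly all actives have a fitted effect of over 50% in size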
RORg inh: inhibitors of mouse ROR gamma transcriptional activity. hit rate 5.4% among 310,000. Potency, µM (titrated, usually from 53.6 µM), most hits filed as inhibitors. Drosophila S2 Gal4-RORgamma UAS-luciferase reporter, 20 h; note: nearly all actives have a fitted effect of over 60% in size
Target sequence (P51450 whole entry, looked up, the tested form may be a part): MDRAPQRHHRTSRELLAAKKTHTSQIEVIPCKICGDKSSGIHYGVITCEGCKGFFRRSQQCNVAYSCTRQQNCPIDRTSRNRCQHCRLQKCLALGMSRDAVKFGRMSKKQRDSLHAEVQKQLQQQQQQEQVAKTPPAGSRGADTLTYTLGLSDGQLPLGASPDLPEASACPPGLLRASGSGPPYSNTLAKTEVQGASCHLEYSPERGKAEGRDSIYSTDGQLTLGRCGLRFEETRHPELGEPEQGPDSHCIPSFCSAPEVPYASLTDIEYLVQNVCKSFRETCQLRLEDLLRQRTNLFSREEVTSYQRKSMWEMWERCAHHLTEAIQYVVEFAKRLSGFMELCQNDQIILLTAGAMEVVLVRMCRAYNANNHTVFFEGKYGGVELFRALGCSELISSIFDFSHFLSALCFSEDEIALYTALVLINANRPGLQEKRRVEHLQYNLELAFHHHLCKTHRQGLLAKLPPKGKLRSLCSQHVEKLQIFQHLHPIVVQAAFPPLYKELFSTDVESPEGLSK
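Drosophila Schneider cells stably carrying a metallothionein-driven Gal4 DBD–ROR gamma fusion and a UAS-Photinus luciferase reporter were exposed to compound for 1 hr, then induced with copper sulfate (700 uM final) for 20 hr at ambient temperature before luminescence reading.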
KinaseGlo FLuc: counter-screen: inhibitors of Kinase-Glo firefly luciferase; hit rate 0.28% among 200,000; Potency, µM (doses to about 38.3 µM), hits mostly inhibitors; Kinase-Glo luciferase, ATP luminescence, 8 min; Q27757; note: nearly all actives have a fitted effect of over 60% in size
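Kinase-Glo luciferase light output from ATP and luciferin was measured with 10 uM ATP, within the enzyme's linear range. Buffer: 50 mM imidazole pH 7.2, 50 mM KCl, 7 mM MgCl2, 0.01% Tween 20, 0.05% BSA; luminescence read after 8 min at ambient temperature.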
Each line names hits and unclear results; the compound was inactive in the other large screens. Rows were chosen to be rich in hits. Some 6.2% of all compounds tested hit in one or more screens of this group. Calls come from the whole dose curve; as a rule, active = well fitted curve in the direction sought with a large enough effect; inconclusive = small, poorly fitted or top-dose-only effect, or another doubt; inactive = no such curve, though single readings can be large; an effect the other way counts as inactive or inconclusive.

O=c1c2cc(N3CCOCC3)ccc2[nH]c(=S)n1CCCN1CCN(c2ccccc2F)CC1	VP16 counter inconclusive
COc1ccc(NC(=O)N2CCCC3(CCN(C(=O)c4ccc(OC)cc4)CC3)C2)cc1	none
O=C(NC(=S)Nc1ncc(Br)cc1Br)c1cncc(Br)c1	VP16 counter inconclusive, RORg inh 6.31µM
COc1cc(C(=S)N2CCOCC2)ccc1OC(=O)/C=C/c1ccco1	VP16 counter 17.8µM, RORg inh inconclusive
CC(=O)NCCc1nc2ccccc2n1Cc1ccccc1	none
COc1ccc(OC)c(NC(=O)NNC(=O)COc2ccc([N+](=O)[O-])cc2)c1	none (no result: KinaseGlo FLuc)
C[C@@H](N)C(=O)NC[C@H]1CC[C@H](C(=O)N[C@@H](Cc2ccccc2)C(=O)O)CC1	none (no result: KinaseGlo FLuc)
CN(Cc1nc2c(s1)CCCC2)C(=O)CCc1nnc(-c2ccc3c(c2)OCO3)o1	none (no result: KinaseGlo FLuc)
CCOc1ccc(C(=O)N/N=C/c2c(C)[nH]c(=O)[nH]c2=O)cc1	none (no result: KinaseGlo FLuc)
Cc1ccc2nc(SC(C(=O)c3ccccc3)c3ccccc3)nc(C)c2c1 (stereo not drawn)	VP16 counter 16µM, RORg inh inconclusive
CN(c1ccccc1C(=O)N1CCN(Cc2ccc3c(c2)OCO3)CC1)S(C)(=O)=O	none
Cc1ccc(S(=O)(=O)N2CCOCC2)cc1C(=O)NC(=S)N1CC(C)CC(C)C1 (stereo not drawn)	VP16 counter 5µM, RORg inh 1.6µM (no result: KinaseGlo FLuc)
C/C(CC(=O)Nc1cc(C)ccn1)=N\NC(=O)c1ccc(C)cc1	RORg inh inconclusive
COc1ccccc1NC(=O)C1=C(C)NC(=O)NC1c1ccccc1[N+](=O)[O-] (stereo not drawn)	none
O=C(CSc1ccc2ccccc2c1)Nn1cnnc1	none
COc1ccc(-c2nn(-c3ccccc3)cc2/C=N/Nc2ccc(S(N)(=O)=O)cc2[N+](=O)[O-])cc1OC	VP16 counter inconclusive, RORg inh inconclusive
COC(=O)CN1C(=S)N(c2ccc(Cl)cc2)C(=O)C1CC(=O)Nc1ccc(F)cc1 (stereo not drawn)	RORg inh inconclusive
CC1=NN(C(N)=S)C(=O)C1N=Nc1c(Cl)cc([N+](=O)[O-])cc1Cl (stereo not drawn)	VP16 counter 1.58µM, RORg inh 0.355µM (no result: KinaseGlo FLuc)
O=C(Nc1nc2ccccc2s1)c1cc(-c2ccccc2)nn1-c1ccccc1	VP16 counter inconclusive, RORg inh 10µM
COc1ccc(NC(=O)[C@H](C)NC(=O)[C@@H]2Cc3ccccc3CN2C(=O)OC(C)(C)C)cc1	none (no result: KinaseGlo FLuc)
COc1ccc(NC(=O)c2nc[nH]c2C(=O)N[C@@H](C)C(=O)OC(C)(C)C)cc1	VP16 counter inconclusive, RORg inh 11µM (no result: KinaseGlo FLuc)
Cc1cccc(C(=O)OCC(=O)NCCNC(=O)COC(=O)c2cccc(C)c2C)c1C	VP16 counter inconclusive, RORg inh 13µM (no result: KinaseGlo FLuc)
COC(=O)CCC(=O)NC(=S)Nc1cc(Cl)ccc1Cl	VP16 counter inconclusive, RORg inh 10µM
Cc1cc(-c2ccccc2)oc(=O)c1NC(=O)c1ccccc1	none
O=C(Nc1c2c(nn1-c1ccc([N+](=O)[O-])cc1)CS(=O)(=O)C2)c1ccccc1F	none (no result: KinaseGlo FLuc)
CC(C)(C)C(=O)Nc1ccc(C(=O)N/N=C/c2ccccc2OC(=O)c2ccccc2)cc1	VP16 counter inconclusive, RORg inh 6.3µM
CC(=O)NC1=C(NC2CCS(=O)(=O)C2)C(=O)c2ccccc2C1=O (stereo not drawn)	VP16 counter 17.8µM, RORg inh inconclusive
c1ccc2c(c1)ncn2CCC1CCCCC1	RORg inh 7.9µM
CC(=O)Nc1ccc(-c2cn3cc(C)ccc3n2)cc1	VP16 counter inconclusive, RORg inh 7.1µM
CCOc1ccccc1C(=O)N[C@H](C(=O)Nc1cc(S(=O)(=O)N(C)C)ccc1OC)C(C)C	none
Cc1occc1C(=O)O/N=C(\N)c1ccccc1	VP16 counter 10µM, RORg inh inconclusive (no result: KinaseGlo FLuc)
C/C(=N\Nc1nnc2c3ccccc3n(C)c2n1)c1ccc(C)o1	none
O=Cc1c[nH]c2ccc(C(=O)c3ccccc3)cc12	none (no result: KinaseGlo FLuc)
CCOC(=O)c1cnc(-n2nc(C)cc2C)nc1NCc1ccccc1	VP16 counter 2.51µM, RORg inh 1.41µM
O=C(N/N=C/c1ccc2c(c1)OCO2)c1cc(-c2ccc(F)cc2)nc2ccccc12	VP16 counter inconclusive, RORg inh inconclusive
CCOC(=O)c1cnn2c(C)cc(-c3ccccc3)nc12	none
CC(=O)c1sc(NC(=O)c2cc(-c3ccccc3)nn2-c2ccccc2)nc1C	VP16 counter inconclusive
CCOC(=O)C1=C(C)N(c2ccc(Cl)cc2)C(=O)NC1c1cccc([N+](=O)[O-])c1 (stereo not drawn)	RORg inh inconclusive
O=C(Nc1ccc(Cl)cc1)N(Cc1nc2ccccc2c(=O)[nH]1)Cc1cccs1	VP16 counter inconclusive, RORg inh inconclusive
COc1ccc(/C=N/NC(=S)Nc2ccccc2)cc1COc1ccccc1F	VP16 counter 3.2µM, RORg inh 2.2µM
CC1(C)CC[C@]2(C(=O)O)CC[C@]3(C)C(=CC[C@@H]4[C@@]5(C)CC[C@H](O)C(C)(C)[C@@H]5CC[C@]43C)[C@@H]2C1	none (no result: KinaseGlo FLuc)
CCc1ccc(/C=N/NC(=O)c2c[nH]c3ccccc23)s1	RORg inh 11µM
COC(=O)C1=C(C)NC(=S)NC1c1ccc(-c2cccc(Cl)c2)o1 (stereo not drawn)	VP16 counter inconclusive, RORg inh 14µM
S=c1[nH]nc(-c2ccc(Cl)cc2Cl)n1-c1ccccc1	VP16 counter inconclusive (no result: KinaseGlo FLuc)
O=C(N/N=C/c1cn(-c2ccccc2)nc1-c1cc2ccccc2o1)c1c[nH]c2ccccc12	RORg inh inconclusive
O=S(=O)(c1ccc(F)c(F)c1)N1CCC2(CC1)OCCO2	none (no result: KinaseGlo FLuc)
CCOC(=O)C(C)/C(C)=N\Nc1ccc([N+](=O)[O-])cc1[N+](=O)[O-] (stereo not drawn)	RORg inh inconclusive
Cc1ccc(NC(=O)Nc2cccc3ccccc23)cc1	none (no result: KinaseGlo FLuc)
O=C(NC(=S)Nc1cccc(NC(=O)c2ccccc2Cl)c1)c1cccs1	VP16 counter inconclusive, RORg inh 11µM
CC1=NN(C(N)=S)C(=O)C1N=Nc1ccc(S(N)(=O)=O)cc1 (stereo not drawn)	VP16 counter inconclusive (no result: KinaseGlo FLuc)
Cc1cccc(C(=O)NC(=S)N2CCc3ccccc3C2)c1	VP16 counter 3.55µM, RORg inh 1.41µM
O=C(N/N=C/c1c(F)c(F)c(F)c(F)c1F)c1cccc(S(=O)(=O)N2CCOCC2)c1	none
COc1ccc(N(C(=O)C(C)C)S(=O)(=O)c2ccc3ccccc3c2)cc1	none (no result: KinaseGlo FLuc)
Fc1cccc2sc(Nc3nc4c(F)cccc4s3)nc12	VP16 counter inconclusive, RORg inh 4.5µM
CCOC(=O)N/N=C/c1ccccc1OCc1ccc(Cl)cc1	RORg inh inconclusive
O=C(Cc1cccs1)N/N=C/C=C\c1ccco1	VP16 counter inconclusive, RORg inh inconclusive
Cc1cccc(C2N=C(N)Nc3nc4ccccc4n32)c1 (stereo not drawn)	none (no result: KinaseGlo FLuc)
COc1ccc(C(=O)O)c(O)c1OC	none
Cc1cc(S(=O)(=O)Nc2ccc3cn[nH]c3c2)c(C)cc1Cl	none (no result: KinaseGlo FLuc)
Cc1ccc(C(=O)N2N=C3c4ccccc4S(=O)(=O)N3[C@H]2N(C)C)cc1	none
O=C(COC(=O)c1ccccc1C(=O)c1ccccc1)NCc1ccc(F)cc1	none
CCOCc1nnc(NC(=O)c2cc(C(=O)OC)cc([N+](=O)[O-])c2)s1	none
CC(Cc1cccs1)NC(=O)Nc1ccc([N+](=O)[O-])cc1 (stereo not drawn)	RORg inh inconclusive
CCOC(=O)C(NCc1ccco1)(NC(=O)c1ccccc1)C(F)(F)F (stereo not drawn)	RORg inh inconclusive
COC(=O)C1C(O)CC[C@@H]2CN3CCc4c([nH]c5ccccc45)C3C[C@@H]12 (stereo partly drawn)	none
C[C@H](NC(=O)OC(C)(C)C)c1nnc(SCC(=O)Nc2cccc(Cl)c2)o1	none (no result: KinaseGlo FLuc)
Cc1cccc(C)c1OCC(=O)OC/C(O)=C(\C#N)c1nc2ccccc2[nH]1	VP16 counter 18µM, RORg inh 10µM (no result: KinaseGlo FLuc)
O=C(c1ccco1)N1CCC2(CC1)CCN(c1ccccc1)CC2	none
N#C/C(=N/Nc1ccc(OC(F)(F)F)cc1)C(N)=S	VP16 counter 4.5µM, RORg inh 4.5µM (no result: KinaseGlo FLuc)
Cc1cc(C(=O)NNC(=S)NCc2ccccc2)cs1	none
